High-throughput results from PubChem.
CD11b adhes inh: inhibitors of CD11b/CD18 adhesion to fibrinogen, primary screen, K562 cells, luminescence. inhibition, % at 10 µM. actives 0.54% (n = 93,000). AID 1497, 2009. ATPlite luminescence; Mn2+ added to activate the integrin;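 active means primary inhibition of 50% or more at 10 µM, then 40% or more on retest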
Cav3 T inh: Cav3.2 calcium influx blockers – cell-based, Fluo-4 calcium fluorescence, FDSS, MLSMR library, primary screen | AID 449739, 2010 | actives 4% (n = 100,000) | Cav3.2-expressing cells; stronger effect = lower value | B-score at 10 µM | Voltage-dependent T-type calcium channel subunit alpha-1H (Homo sapiens), O95180;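 active means single-dose well whose peak fluorescence ratio is a statistical outlier from its plate by either plate-standardised score or position-corrected B-score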
Target sequence (O95180 whole entry, looked up): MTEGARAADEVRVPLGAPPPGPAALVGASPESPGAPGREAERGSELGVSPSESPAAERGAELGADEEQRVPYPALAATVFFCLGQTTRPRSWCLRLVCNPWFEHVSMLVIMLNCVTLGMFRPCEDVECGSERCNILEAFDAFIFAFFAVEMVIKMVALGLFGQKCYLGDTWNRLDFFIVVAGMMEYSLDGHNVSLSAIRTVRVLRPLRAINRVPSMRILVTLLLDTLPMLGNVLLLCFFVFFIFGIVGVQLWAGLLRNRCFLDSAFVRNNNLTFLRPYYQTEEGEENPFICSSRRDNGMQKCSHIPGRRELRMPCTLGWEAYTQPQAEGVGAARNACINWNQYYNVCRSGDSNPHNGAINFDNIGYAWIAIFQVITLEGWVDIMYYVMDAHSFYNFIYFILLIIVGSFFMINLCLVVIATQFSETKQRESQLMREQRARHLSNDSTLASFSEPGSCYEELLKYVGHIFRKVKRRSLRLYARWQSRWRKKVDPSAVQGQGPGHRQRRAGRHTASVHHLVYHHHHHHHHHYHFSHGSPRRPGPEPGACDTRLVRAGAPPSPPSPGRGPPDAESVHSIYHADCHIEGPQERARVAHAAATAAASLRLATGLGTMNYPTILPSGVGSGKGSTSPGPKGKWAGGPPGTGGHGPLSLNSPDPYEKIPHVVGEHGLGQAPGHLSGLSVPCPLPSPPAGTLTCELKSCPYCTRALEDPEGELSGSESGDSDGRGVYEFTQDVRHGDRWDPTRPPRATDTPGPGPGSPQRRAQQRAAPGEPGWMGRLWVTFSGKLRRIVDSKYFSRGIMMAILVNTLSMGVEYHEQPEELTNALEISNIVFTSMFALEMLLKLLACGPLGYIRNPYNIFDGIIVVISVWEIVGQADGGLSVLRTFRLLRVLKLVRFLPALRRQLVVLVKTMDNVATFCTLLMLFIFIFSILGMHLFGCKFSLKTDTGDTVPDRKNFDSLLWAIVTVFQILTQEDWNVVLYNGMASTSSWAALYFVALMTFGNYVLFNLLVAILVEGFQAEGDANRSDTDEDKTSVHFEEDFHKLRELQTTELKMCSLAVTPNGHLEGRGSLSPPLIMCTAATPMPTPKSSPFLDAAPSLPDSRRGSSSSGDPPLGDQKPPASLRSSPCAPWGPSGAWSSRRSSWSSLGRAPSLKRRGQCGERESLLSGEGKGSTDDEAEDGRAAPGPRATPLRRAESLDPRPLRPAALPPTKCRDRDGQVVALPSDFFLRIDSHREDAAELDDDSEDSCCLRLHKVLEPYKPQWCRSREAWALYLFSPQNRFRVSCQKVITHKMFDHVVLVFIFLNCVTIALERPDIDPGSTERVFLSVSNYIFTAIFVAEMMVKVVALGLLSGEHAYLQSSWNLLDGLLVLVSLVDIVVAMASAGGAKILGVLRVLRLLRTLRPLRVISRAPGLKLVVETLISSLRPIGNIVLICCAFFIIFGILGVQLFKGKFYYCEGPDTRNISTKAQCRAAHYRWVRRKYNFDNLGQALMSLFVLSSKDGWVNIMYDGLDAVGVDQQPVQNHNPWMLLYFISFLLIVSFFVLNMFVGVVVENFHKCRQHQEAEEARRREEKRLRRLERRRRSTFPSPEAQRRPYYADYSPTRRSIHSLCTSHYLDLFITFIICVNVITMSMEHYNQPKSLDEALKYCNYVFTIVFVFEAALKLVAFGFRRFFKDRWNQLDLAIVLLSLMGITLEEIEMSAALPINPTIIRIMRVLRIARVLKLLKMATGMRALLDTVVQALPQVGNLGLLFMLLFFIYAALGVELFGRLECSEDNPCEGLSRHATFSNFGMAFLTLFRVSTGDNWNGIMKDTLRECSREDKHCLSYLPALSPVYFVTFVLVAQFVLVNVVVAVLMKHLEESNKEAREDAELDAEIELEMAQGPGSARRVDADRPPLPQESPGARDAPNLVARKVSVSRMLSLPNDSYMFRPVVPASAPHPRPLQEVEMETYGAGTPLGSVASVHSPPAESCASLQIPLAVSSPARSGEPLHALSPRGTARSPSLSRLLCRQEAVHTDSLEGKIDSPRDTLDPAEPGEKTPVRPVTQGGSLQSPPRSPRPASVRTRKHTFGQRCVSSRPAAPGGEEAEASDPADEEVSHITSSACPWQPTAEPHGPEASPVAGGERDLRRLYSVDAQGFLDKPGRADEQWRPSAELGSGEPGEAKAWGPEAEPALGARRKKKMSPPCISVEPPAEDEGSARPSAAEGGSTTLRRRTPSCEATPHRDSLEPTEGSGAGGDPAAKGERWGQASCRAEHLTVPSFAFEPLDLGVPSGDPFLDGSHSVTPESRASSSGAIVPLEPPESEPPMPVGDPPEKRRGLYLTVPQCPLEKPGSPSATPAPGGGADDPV
PTK2B oligo ant: antagonists of Pyk2 self-association, primary screen, Q293 cells, FERM NanoBiT luminescence, HTS. Protein-tyrosine kinase 2-beta (Homo sapiens), Q14289. stronger effect = lower value. z-score (the deposit names both 25 µM and 10 µM). actives 0.83% (n = 99,000). AID 1347419, 2020;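 active means Z-score of -3 or lower, scaled per plate to the spread of control and sample wells; inactive means z-score above -3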;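 further: negative z-score means lost luminescence so less FERM oligomerization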
E coli RNAP: E. coli RNAP inhibitors, biochemical; E. coli RNA polymerase, fluorescence transcription assay; inhibition, %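 (tested at 10 µM)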; actives 0.2% (n = 62,000); DNA-directed RNA polymerase subunit beta (Escherichia coli (strain K12)), P0A8V2; in the data active means inhibition above about 20%;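 further: 0% = enzyme without compound and 100% = no enzyme blank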
CD11b adhes enh: enhancers of CD11b/CD18 adhesion to fibrinogen, primary screen, K562 cells, luminescence. activation, % at 10 µM. ATPlite luminescence. actives 0.07% (n = 93,000);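 active means 10 µM primary screen giving 50% or more activity, confirmed by 40% or more on retest at that dose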
Starred values were filed as active, the others as inactive; / = no result shown. Hits are enriched below; roughly 4.2% of the tested compounds scored in any of these assays.

SMILES	CD11b adhes inh	Cav3 T inh	PTK2B oligo ant	E coli RNAP	CD11b adhes enh
O=C(c1ccc(C(=O)N2CCCc3ccccc32)s1)N1CCCc2ccccc21	/	-7.82*	-3.28*	/	/
O=S(=O)(NCCOCC(F)(F)C(F)F)c1ccc2oc3ccccc3c2c1	57.3	-4.59*	-1.56	-2.8	-6.6
COC(=O)c1sccc1NC(=O)CSc1ccccc1NS(=O)(=O)c1ccccc1Cl	31.2	-4.26*	-2.72	/	-6.5
CCOc1ccc(CC(=O)NNC(=S)Nc2ccccc2)cc1Br	-9.7	-7.4*	0.76	/	-3.3
Cc1noc(C)c1-c1ccc2nc[nH]c(=O)c2c1	/	0.42	/	/	/
CCc1nc(C)cn1S(=O)(=O)c1cc(Cl)c(OC)cc1Cl	/	-2.53	0.74	/	/
CCCc1nc2ccccc2[nH]1	-2.7	0.582	2.2	/	0.2
Cc1nnc2ccc(N3CCN(C(=O)c4ccccc4)CC3)nn12	-1.3	0.872	/	9.1	-3.9
Oc1ccc(Br)cc1/C=N/N1CCCCC1	/	/	0.82	/	/
CNc1nc(NCCOC23CC4CC(CC(C4)C2)C3)nc(OCC(F)(F)F)n1	-8.6	-5.41*	-0.15	/	7.9
C=C(C)COc1ccc(-c2[nH]ncc2Oc2cccc(OC)c2)c(O)c1	40.1	-0.436	-3.6*	9.1	-1.3
Cc1ccc(C)c(S(=O)(=O)N/N=C2/CCCc3ccccc32)c1	14.8	-4	0.29	/	-1.8
CCOC(=O)N1CCN(C(=O)C2CCCN(Cc3nc(-c4ccc(Cl)cc4)oc3C)C2)CC1 (configuration not stated)	70.5*	/	/	-6.3	-5.6
Cc1ccc(S(=O)(=O)NCCNc2ccc([N+](=O)[O-])cc2C(F)(F)F)cc1	-4.3	-4.55	0.41	/	-4.8
COc1ccc(CNC(=O)c2csc(Cc3ccc(OC)cc3)n2)cc1	/	-7.95*	-1.89	/	/
CC(O)CSc1nc2c(c(=O)n(C)c(=O)n2C)n1CCCc1ccccc1 (configuration not stated)	/	-0.618	/	-7.2	/
CC(C)CNCC(=O)N1c2ccccc2Sc2ccccc21	/	0.697	0.97	/	/
COc1ccccc1CN1[C@@H](CC(=O)O)c2cc(F)ccc2S1(=O)=O	/	0.163	/	/	/
O=S(=O)(c1ccc2c(c1)C(=NO)c1cc(S(=O)(=O)N3CCCCC3)ccc1-2)N1CCCCC1	9.1	-6.43*	-2.57	1.8	-0.5
COc1ccc(C(=O)NCc2ccc3c(c2)cc(C)n3C)cc1	/	-1.43	/	/	/
CC[C@H](C)/C=C(C)/C=C/C(=O)Cc1cc(O)c(C)c(O)c1C=O	/	-3.64*	/	/	/
Cc1nc(CN2CCN(C(=O)c3ccc(C(C)(C)C)cc3)CC2)cs1	-3.9	0.324	/	/	-1.7
Cc1ccc(CNC(=O)CS(=O)(=O)CC(=O)O)cc1	5.8	-0.22	0.38	/	-1.8
COc1ccc(-c2nc(CN3CCCC(C(=O)NC4CCCC4)C3)c(C)o2)cc1 (configuration not stated)	-6.5	0.243	1.99	/	-1.0
CCN(CC)c1ccc(C2N(C(=O)N3CCOCC3)CCN2S(=O)(=O)c2ccc(C)cc2)cc1 (configuration not stated)	-9.8	-4.09*	0.2	/	-3.7
SMILES	CD11b adhes inh	Cav3 T inh	PTK2B oligo ant	E coli RNAP	CD11b adhes enh
CC[N+](C)(CC)CCOC(=O)C(O)(c1ccccc1)C1CCCCC1 (configuration not stated)	/	-0.0711	/	6.5	/
Cc1cccc(NC(NC(=O)Cc2ccccc2)C(Cl)(Cl)Cl)c1 (configuration not stated)	-3.5	/	/	/	-0.4
CC(C)C[C@H](NC(=O)OC(C)(C)C)C(=O)N/N=C/C1=Cc2ccccc2OC1C (some centres not stated)	9.6	-4.45*	-0.68	/	-3.7
COc1ccccc1NC(=O)N1CCC(c2nnc(SCC(N)=O)n2C)CC1	10.7	0.323	1.54	/	-0.2
CCCCC(c1nnnn1CC1CCCO1)N1CCN(c2cccc(C)c2C)CC1 (configuration not stated)	-2.2	-5.85*	-2.4	1.4	3.5
Cc1ccc(NC(=O)c2noc3c2CCc2ccccc2-3)cc1	1.0	0.495	-0.45	/	-6.0
Cc1ccc(SCC(=O)NC(C)(C)C)cc1	3.0	0.878	0.57	/	6.8
CCN(CC)S(=O)(=O)c1ccc(NC(=O)CN(c2cccc(C)c2)S(C)(=O)=O)cc1	/	-4.45*	-1.04	/	/
Cn1c(=O)c2c(nc(NC3CCCCC3)n2Cc2ccccc2)n(C)c1=O	/	-1.42	/	5.9	/
COc1ccc(Cc2nc(C(=O)Nc3ccccc3)cs2)cc1	88.3*	-3.78*	-0.07	/	-6.6
